± gives the standard deviation.
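Also: 1 nM active piRISC with 0.1 nM target library at 33 °C single turnover.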

The test system of the experiment is MILI (PIWIL2) piRISC loaded with L1MC piRNA (26 nt). Put plainly: pre-steady-state target cleavage rate (min^-1); guide: L1MC piRNA 5'p-UAACUAAAUACUAUGCAAGCUGUAGG; MIWI and MILI are mouse PIWI proteins and EfPiwi is from a freshwater sponge; tags in brackets are library labels; higher = faster piRNA-guided slicing of the target. The settings on record: auxiliary factor: none (no GTSF1). A digest of the protocol:
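Reactions were run for 0–8 or 0–960 min at 33 °C in HEPES–potassium acetate buffer, combining 1 nM active affinity-purified piRISC with one synthetic guide, […] transcribed, DNA-blocked target RNA library and, in some cases, 500 nM GTSF1 partner protein. Sequencing of uncleaved targets followed, with normalisation to depth and to weakly complementary targets. Three trials were pooled, k3 was capped at 0.0001 min^-1, and the pre-steady-state cleavage rate was taken from a burst-and-steady-state fit.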
For UCCUGGAUGUCGUUGUAUAGUAUUUAGUUA, the “pre-steady-state target cleavage rate” value is 0.0105 ± 0.0023.

Consider UCCUGGUACAGCUUGCAAUGUAUUUAGUUA, for which the “pre-steady-state target cleavage rate” value turned out to be 0.0121 ± 0.0029.

Take UCCUGGAUGUCGAAGCAUAGUAUCUUAGUUA: the “pre-steady-state target cleavage rate” value came to 0.00455 ± 0.0025.

On to UCCUGGAUGUGCUUGCUAUGUAUUUAGUUA, for which the “pre-steady-state target cleavage rate” value was determined as 0.00498 ± 0.0024.

On to UCCUGGAUCACGUUGCAUAGUAUUUAGUAA, for which the “pre-steady-state target cleavage rate” value was found to be 0.00365 ± 0.0029.

UCCUGGAUGUCGUUGCAUAGUUUUUAGUUA: the “pre-steady-state target cleavage rate” value turned out to be 0.00595 ± 0.0026.

For UCCUGGAUGUGCUAGCAUUGUAUUUAGUUA, the “pre-steady-state target cleavage rate” value was 0.00365 ± 0.0026.

On to UCCUCCUUCAGCUUGCAUUGUAUUUAGUUA, for which the “pre-steady-state target cleavage rate” value amounted to 0.00662 ± 0.002.

Take UCCUGGAUCAGCUUGAUAGUAUUUAGUUA: the “pre-steady-state target cleavage rate” value was found to be 0.00451 ± 0.002.

Take UCCUGGAUGACCUUGCAUACUAUUUAGUUA: the “pre-steady-state target cleavage rate” value was 0.00358 ± 0.0034.

Consider UCCUGGAUGUGCUUGCAUUGUAUUUAGUUA, for which the “pre-steady-state target cleavage rate” value is 0.00523 ± 0.0031.

Turning to UCCUGGAUGUCGUUGCAUAGUUAUUUAGUUA, the “pre-steady-state target cleavage rate” value amounted to 0.00324 ± 0.003.

With UCCUGGAUGUCCUUGCUUAGUAUUUAGUUA, the “pre-steady-state target cleavage rate” value came out at 0.00574 ± 0.0022.

On to UCCUGGAACAGCUUGCAAUGUAUUUAGUAA, for which the “pre-steady-state target cleavage rate” value came out at 0.00326 ± 0.0026.

As for UCCUGGAUGUCGUUGCAUAGUAUUGAGUUA, the “pre-steady-state target cleavage rate” value worked out at 0.00363 ± 0.0032.

With UCCUGGAUCAGCUUGCAUAGUUUAUAGUUA, the “pre-steady-state target cleavage rate” value is 0.00545 ± 0.0025.

On to UCCUGGAUGUCGUUGCAUAGUAUUUAGUAUA, for which the “pre-steady-state target cleavage rate” value was 0.00811 ± 0.0035.

Values taken from the supplement of paper PMC10338343.
